Bioassay records: PubChem BioAssay, National Center for Advancing Translational Sciences (NCATS)
Most compounds without a hit are left out; they make up all but 2.3% or so of the library.
Nrf2 activator: qHTS of Nrf2 Activators; AREc32 ARE-luciferase reporter (MCF7-derived line), luminescence, 24 h; Potency, µM (series often up to 46.1 µM), for the others: at the highest dose activation, hits mostly activators; 410,000 tested, 0.31% active; AID 624171, 2012; further: % of control where 0% means no effect; nearly all actives have a fitted effect of over 65% in size
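ARE activation measured as luciferase luminescence (Steady-Glo, 30 min RT) in AREc32_Fluc cells after 24 hr compound exposure at 37 deg C, 5% CO2; cells seeded overnight at 1000/well in OPTI-MEM, 5% FBS.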
Rango complex inh: qHTS Assay for Inhibitors of Rango (Ran-regulated importin-beta cargo) - Importin beta complex formation. Importin subunit beta-1 (Homo sapiens), Q14974. Potency, µM (series often up to 92.2 µM), inactives show at the top dose inhibition of complex formation. AID 540263, 2011. 340,000 tested, 0.031% active. Rango CFP/YFP FRET sensor + importin beta, 45 min; calls by dose curve;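 further: 0% = DMSO wells and 100% = buffer wells lacking importin beta; nearly all actives have a fitted effect of over 15% in size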
Target sequence (Q14974 whole entry, looked up): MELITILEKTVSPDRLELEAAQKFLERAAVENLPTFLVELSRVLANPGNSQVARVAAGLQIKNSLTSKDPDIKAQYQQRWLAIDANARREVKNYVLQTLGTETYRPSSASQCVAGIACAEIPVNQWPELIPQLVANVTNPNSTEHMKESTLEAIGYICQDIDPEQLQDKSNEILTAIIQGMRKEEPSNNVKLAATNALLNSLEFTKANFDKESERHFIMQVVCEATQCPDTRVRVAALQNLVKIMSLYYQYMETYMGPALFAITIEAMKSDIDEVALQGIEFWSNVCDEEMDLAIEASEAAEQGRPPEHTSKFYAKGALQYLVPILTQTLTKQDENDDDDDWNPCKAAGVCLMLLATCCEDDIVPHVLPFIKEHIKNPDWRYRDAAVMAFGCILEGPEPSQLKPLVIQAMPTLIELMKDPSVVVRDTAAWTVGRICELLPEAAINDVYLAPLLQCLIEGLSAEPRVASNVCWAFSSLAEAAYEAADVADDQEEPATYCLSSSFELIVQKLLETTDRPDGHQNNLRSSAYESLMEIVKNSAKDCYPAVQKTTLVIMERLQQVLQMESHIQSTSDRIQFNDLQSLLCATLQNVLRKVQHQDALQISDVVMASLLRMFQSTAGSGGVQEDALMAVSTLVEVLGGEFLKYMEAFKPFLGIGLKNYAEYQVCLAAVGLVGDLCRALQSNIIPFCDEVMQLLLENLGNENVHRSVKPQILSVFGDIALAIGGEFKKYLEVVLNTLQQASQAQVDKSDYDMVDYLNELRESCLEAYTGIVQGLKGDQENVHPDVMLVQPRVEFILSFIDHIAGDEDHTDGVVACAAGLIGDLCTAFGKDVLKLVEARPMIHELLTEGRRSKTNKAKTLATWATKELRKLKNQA
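FRET biosensor (snurportin 1 IBB flanked by EYFP and cerulean), 50 nM, with compound 5 min, then 0.125 microM importin beta in PBS, 1 mM DTT, 0.02% Tween-20, 0.1% BSA. CFP/YFP ratio read after 45 min at room temperature; pre-read flags interference.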
Rango dissoc inh: qHTS Assay for Inhibitors of RanGTP induced Rango (Ran-regulated importin-beta cargo) - Importin beta complex dissociation. Snurportin-1 (Homo sapiens) + GTP-binding nuclear protein Ran (Homo sapiens) + Importin …. Biochemical FRET Rango-importin beta, RanGTP-induced dissociation. Potency, µM (top dose mostly 46.1 µM), inactives show at the top dose activity change, negative = inhibition. 340,000 tested, 0.071% active. AID 540253, 2011; calls by dose curve; further: % of control where 0% means no effect; nearly all actives have a fitted effect of over 45% in size
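Compounds sat 5 min at room temperature with 0.1 uM Rango biosensor plus 0.25 uM importin beta, then FRET pre-read. RanGTP-RCC1 (0.6 uM Ran, 2mM GTP, 0.2 uM RCC1) added for 45 min, and the CFP/YFP post-read measured blocked complex dissociation.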
A549 viability: Nrf2 qHTS screen for inhibitors: counterscreen for cytotoxicity | A549 ARE-Fluc cells, CellTiter-Fluor viability, 18-24 h | Potency, µM (highest dose often 46 µM), without a hit: at the top dose activity change, negative = cytotoxicity, hits mostly inhibitors | 390,000 tested, 0.16% active | AID 504648, 2011; further: on the % scale 0 is the no-effect control and ±100 the full control effect
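A549 ARE_Fluc cells in 5% FBS OPTI-MEM were exposed to compounds in concentration-response for 18-24 h at 37 deg C. Viability was read by CellTiter-Fluor fluorescence (Ex 405/Em 525) after 30 min, before the luciferase read.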
Nrf2 inh: Nrf2 qHTS screen for inhibitors; A549 ARE-Fluc reporter, luciferase luminescence, 18-24 h; Potency, µM (top dose mostly 46 µM), for inactives: at the highest dose activity change, negative = inhibition, usual class: inhibitors; 360,000 tested, 2.1% active; AID 504444, 2011; further: on the % scale 0 is the no-effect control and ±100 the full control effect; nearly all actives have a fitted effect of over 60% in size
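A549 ARE_Fluc cells, 5000/well, 5% FBS OPTI-MEM; compounds in dose-response, 18-24 h at 37 °C/5% CO2; CellTiter-Fluor viability read (Ex 405/Em 525), then BugLite luciferase luminescence = Nrf2 activity.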
* hit, by the source's call; ? = inconclusive; . = no result given; [ ] = remark or other dose. Unless noted, the call rests on the fitted dose curve; in most records, active means well fitted curve in the direction sought with a large enough effect; inconclusive means small, poorly fitted or top-dose-only effect, or another doubt; inactive means no such curve, though single readings can be large; an effect the other way counts as inactive or inconclusive. Potency means the concentration at half of the fitted maximal effect.

SMILES | Nrf2 activator | Rango complex inh | Rango dissoc inh | A549 viability | Nrf2 inh
CCN(c1ccccc1)S(=O)(=O)c1cc(-c2onc(C)c2C)ccc1OC | 4% | . | . | -1% | ?
Cn1cccc1-c1cc2n(n1)CCC(=O)N2CCCC(=O)NCc1cccc(Cl)c1 | 5% | . | . | -3% | .
CC(C)(C)C(=O)NC(=S)NNC(=O)c1sc2ccccc2c1Cl | -1% | 2% | 19% | ? | 5.8µM*
CCCCC12CN3CC(C)(CN(C1)C3c1c[nH]c3ccccc13)C2=O (centres undefined) | 4% | . | . | -4% | 0%
Cc1ccc(NC(=O)Cc2cc(C(=O)O)c3ccccc3n2)c(C)c1 | 4% | 0% | -19% | ? | 5.8µM*
COc1ccc(S(=O)(=O)N2CCCC2CNC(=O)C(=O)Nc2ccc(C)cc2)cc1 (centres undefined) | 3% | -4% | 9% | 6% | ?
CC(C)CNS(=O)(=O)c1ccc(CCC(=O)N2CCN(c3ccc(F)cc3)CC2)cc1 | 0% | 4% | -9% | -1% | -18%
CCOC(=O)N1CCN(c2ccnc3cc(Cl)ccc23)CC1 | 2% | ? | 4% | 1% | ?
COc1ccccc1N1CCN(c2ncnc3c2nc2n3CCCC2)CC1 | 0% | . | . | -16% | 21µM*
COc1ccccc1CNC(=O)c1cccc(S(=O)(=O)N2CCN(c3ccc(F)cc3)CC2)c1 | 2% | 0% | -10% | -5% | ?
CC(C)c1ccc(C(O)P(=O)(OC2CCCCC2)OC2CCCCC2)cc1 (centres undefined) | 0% | 2% | 3% | ? | 16µM*
Cc1cccc(NC(=O)CSc2nc3ccc(N4C(=O)c5ccccc5C4=O)cc3s2)c1C | 0% | 3% | 20% | ? | 21µM*
Cn1nnnc1Sc1ncnc2scc(-c3cccc(N)c3)c12 | . | . | . | -1% | 5%
CC(=O)c1c(C)[nH]c(C(=O)CN2CCN(S(=O)(=O)c3ccccc3F)CC2)c1C | 6% | -4% | -9% | -13% | 26µM*
N#Cc1ccc(NC(=O)COC(=O)c2cccnc2Cl)cc1 | 1% | -1% | -3% | 0% | 5%
O=S(=O)(c1ccc2[nH]c3c(c2c1)CCCCC3)N1CCN(c2ccccc2)CC1 | 0% | . | . | 4% | ?
Cc1ccc(-c2noc(-c3cccs3)n2)cc1 | 11µM* | -2% | 5% | -5% | ?
O=C(Nc1ccc(Oc2ccc(NC(=O)Nc3ccc([N+](=O)[O-])cc3)cc2)cc1)Nc1ccc([N+](=O)[O-])cc1 | -1% | -3% | -3% | ? | 16µM*
COc1ccc(NC(=O)c2sc3nc(C)nc(N4CCN(c5ccccn5)CC4)c3c2C)cc1Cl | 0% | 1% | 9% | -16% | ?
CCOC(=O)c1c(-c2ccc(Br)cc2)csc1NC(=O)c1ccc(C(C)(C)C)cc1 | 0% | . | . | 0% | 8%
Cc1cccc(N2CCN(C(=O)c3ccc4nccnc4c3)CC2C)c1 (centres undefined) | 0% | -1% | -6% | 2% | -1%
CC(C)Cn1nc(NC(=O)c2ccco2)c2cc3ccccc3nc21 | 5% | 2% | ? | 20% | 16µM*
O=C(NCc1ccco1)c1cc(S(=O)(=O)N2CCOCC2)c(Cl)cc1Cl | 0% | -1% | -6% | ? | 18µM*
COc1ccc2c(c1)[nH]c1c(N3CCN(Cc4ccc5c(c4)OCO5)CC3)ncnc12 | 0% | 0% | 6% | -6% | 13µM*
Cc1ccc(-c2nnn(CC(=O)N(CCCO)C(C(=O)NC3CCCC3)c3ccc(F)cc3)n2)o1 (centres undefined) | 0% | 1% | 0% | -6% | 0%
SMILES | Nrf2 activator | Rango complex inh | Rango dissoc inh | A549 viability | Nrf2 inh
CCOC(=O)c1c(C)[nH]c(C)c1S(=O)(=O)N1CCCC(C(=O)N2CCN(c3ccccc3)CC2)C1 (centres undefined) | 0% | . | . | 1% | .
COc1ccc(Cl)cc1C=CC=Nc1ccccc1O | 10µM* | 0% | -22% | -7% | -7%
CC(C)(C)c1ccc(OCc2nc3ccccc3n2CCOc2ccccc2)cc1 | 1% | . | . | 10% | 19%
CSc1ccc(-c2cc(=O)c3ccccc3o2)cc1 | 2.8µM* | -2% | -13% | 9%[1.84 µM] | ?
CCN1C(C(=O)c2ccccc2)=C(OC(=O)c2ccc(Cl)cc2)c2ccccc2S1(=O)=O | -1% | . | . | ? | 21µM*
N#Cc1cccc(C#N)c1Oc1ccc(S(=O)(=O)Nc2ccc(Cl)cc2)cc1 | 12% | 0% | 1% | -7% | ?
CSC1=N/C(=C\c2ccccc2)C(=O)N1C | 11µM* | ? | -23% | -3% | 9%
CC1=C(Nc2ccc(C(=O)O)cc2)C(=O)c2ccccc2C1=O | 2% | 0% | -8% | ? | 23µM*
O=C(NCc1ccccc1F)c1sc2ncccc2c1-n1cccc1 | 5% | . | . | 1% | .
COc1ccc(CNc2nc(S(=O)(=O)c3ccccc3)c(Cl)s2)cc1OC | 3% | 6% | -1% | -22% | 15µM*
Cc1ccccc1OCC(=O)Nc1ccccc1CO | 10µM* | ? | -1% | 8% | .
COC(=O)c1ccccc1NC(=O)CSc1nc2ccsc2c(=O)n1CCCCC(=O)O | 0% | . | . | . | .
CC(=O)Nc1ccc(NS(=O)(=O)c2ccc3c(c2)CC(C)N3C(=O)C2CCC2)cc1 (centres undefined) | 1% | . | . | -2% | 19%
Cc1ccc2nc(C(C)(C)C)c(Cc3cccc(F)c3)n2c1 | 4% | . | . | . | .
Cn1nnnc1Sc1ncnc2scc(-c3ccccc3Cl)c12 | -2% | -1% | -3% | -4% | 26µM*
